Measured values from ChEMBL document CHEMBL1157539, “Thousands of chemical starting points for antimalarial lead identification” (Nature, 2010).

How the values were obtained:
Format in all cases: functional
[1] = test system: Plasmodium falciparum; test: GSK_TCMDC: Inhibition of Plasmodium falciparum 3D7 in whole red blood cells, using parasite LDH activity as an index of growth. Test compounds present at 2uM
[2] = test system: Plasmodium falciparum; test: GSK_TCMDC: Inhibition of Plasmodium falciparum Dd2 in whole red blood cells, using parasite LDH activity as an index of growth. Test compounds present at 2uM
[3] = test system: HepG2; test: GSK_TCMDC: Percent inhibition of human HepG2 cell line. Test compounds present at 10uM.

Which Inhibition [1] does the source give for Cc1cc(NCc2ccccc2)nc(NCc2ccccc2)n1 here?
Its Inhibition is 91%.

And the Inhibition [2]?
The Inhibition was 18%.

And the Inhibition [3]?
The Inhibition was 21%.

Which Inhibition [1] does the source give for COc1cc(-c2nnc(SCC(=O)Nc3cc(C)on3)n2C)cc(OC)c1O here?
Its Inhibition is 89%.

What about the Inhibition [2] of the same molecule?
The Inhibition was 2%.

What about the Inhibition [3] of the same molecule?
Its Inhibition is 2%.

For O=C(Nc1ccc(CCN2CCC(c3nc(COCC(F)(F)F)c(-c4ccccc4)o3)CC2)cc1)c1ccc(F)cc1, which Inhibition [1] is on record?
Its Inhibition is 86%.

And the Inhibition [2]?
The Inhibition was 3%.

What about the Inhibition [3] of the same molecule?
Its Inhibition is 9%.

Which results are given for Cc1ccc(Nc2nc(N)c3ccccc3n2)cc1.Cl?
Inhibition [1]: 94%; Inhibition [2]: 12%; Inhibition [3]: 9%

For CN(C)CCN(C)Cc1ccc(-c2ccc(NC(=O)c3ccc(Cl)cc3)cc2)cc1.O=C(O)C(F)(F)F, which Inhibition [1] is on record?
Its Inhibition is 91%.

And the Inhibition [2]?
The Inhibition was 19%.

What about the Inhibition [3] of the same molecule?
The Inhibition was 51%.

Which Inhibition [1] does the source give for O=C(N[C@@H](CC1CCCCC1)C(=O)NC1CCCc2ccccc21)c1ccc(O)c(-c2cccc(C(F)(F)F)c2)c1 (stereo partly drawn) here?
Its Inhibition is 100%.

What about the Inhibition [2] of the same molecule?
Its Inhibition is 99%.

And the Inhibition [3]?
Its Inhibition is 0%.

Cc1cccc2nc(-c3ccc(-c4cccc(CN5CCCCC5)c4)s3)[nH]c12.O=C(O)C(F)(F)F was tested. Which Inhibition [1] did it give?
The Inhibition was 100%.

And the Inhibition [2]?
Its Inhibition is 92%.

What about the Inhibition [3] of the same molecule?
The Inhibition was 11%.

For O=[N+]([O-])c1ccc(N/C(=N\c2ccccc2Br)NCCOc2ccccc2)c(O)c1, which Inhibition [1] is on record?
The Inhibition was 88%.

And the Inhibition [2]?
The Inhibition was 70%.

And the Inhibition [3]?
The Inhibition was 6%.

How did the Inhibition [1] turn out when O=C(CSc1nc(-c2ccccc2Cl)ns1)Nc1cccc(Cl)c1 was run?
The Inhibition was 96%.

And the Inhibition [2]?
Its Inhibition is 89%.

And the Inhibition [3]?
The Inhibition was 0%.

O=C(Nc1ccc(Cl)cc1)c1ccc(CN2CCCN(Cc3cccc(F)c3)CC2)cc1.O=C(O)C(F)(F)F was tested. Which Inhibition [1] did it give?
The Inhibition was 91%.

What about the Inhibition [2] of the same molecule?
The Inhibition was 8%.

And the Inhibition [3]?
Its Inhibition is 59%.

Which results are given for CC(C)(C)c1cc(C(=O)N2CCC(c3ccccn3)CC2)n(Cc2ccccc2)n1?
Inhibition [1]: 96%; Inhibition [2]: 90%; Inhibition [3]: 3%
